Assay results: PubChem BioAssay AID1508625 (Wald Lab, School of Medicine, Case Western Reserve …, 2021)

Test: enhancers of NK cell killing of ovarian tumor cells, primary screen, imaging, OVCAR3, primary NK cells, calcein-AM imaging (AID 1508625);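 further: compound given to NK cells 16 h before adding targets at 1.5 to 1 ratio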
Details: OVCAR3 lysis by primary NK cells, at 5 µM; z-score: measured here: robust Z-score, single-point normalisation

Structure (SMILES)	corrected activity, negative = more killing	z-score
COc1ccc(-n2c(=S)[nH]c3cc(C(=O)O)ccc3c2=O)c(OC)c1	-4.6%	-1.46
COc1ccc(C(N)=NOC(=O)CSc2ccccc2)cc1	-1.04%	-0.576
COc1cc(OC)c(OC)cc1CN1CCN(C(=O)c2ccncc2)CC1	-2.22%	-0.992
COc1ccc(C2=NN(C(=O)c3ccc(Br)o3)C(c3ccc(N(C)C)cc3)C2)cc1OC (stereo not drawn)	-3.55%	-1.9
CCn1cnc2sc(C(=O)Nc3cccc([N+](=O)[O-])c3)c(C)c2c1=O	-2.56%	-0.931
O=C(c1ccc(Cn2c(=S)[nH]c3cc4c(cc3c2=O)OCO4)cc1)N1CCC(N2CCCCC2)CC1	-3.36%	-0.889
CCOC(=O)C(C)Sc1nc2c([nH]c3ccccc32)c(=O)n1C (stereo not drawn)	-3.61%	-0.899
COc1cccc(NS(=O)(=O)c2ccc3c(c2)[C@H]2C=CC[C@H]2[C@@H](c2ccccc2Cl)N3)c1	-8.83%	-2.64
CCCCN(C)CCn1c(=S)[nH]c2cc3c(cc2c1=O)OCO3	-6.47%	-1.71
Cc1ccc(C2C(=C(O)c3ccc(Cl)cc3)C(=O)C(=O)N2CCCn2ccnc2)cc1 (stereo not drawn)	-3.13%	-1.2
O=[N+]([O-])c1ccc(C=Nn2c(CO)nc3ccccc32)cc1	-5.03%	-1.6
COc1ccccc1OCCCCCCN1CCOCC1	-4.44%	-1.82
COc1ccc(-c2ccc3c(N)c(C(=O)NCCc4ccc(Cl)cc4)sc3n2)cc1	-1.65%	-0.492
COc1ccc(N2C3=C(C(=O)CC(C)(C)C3)C(c3cccc(F)c3)C3=C2CC(C)(C)CC3=O)c(OC)c1	-1.83%	-0.581
